Data: PubChem BioAssay
Values joined by “and” are separate entries in the source; they are usually repeats but may differ in a detail not shown here. Identical values can stand only once. Active and inactive are the calls of the source. Rule as the data show it, unless noted: active = parasite load remaining mostly below about 12% (no sharp cut-off); inactive = mostly above about 10%.

What was measured:
[1] = P. berghei load reduction in hepatocytes – cell-based, HepG2, luciferase luminescence, HepG2 viability, primary screen (AID 624349);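 also: 100% = mean of DMSO negative control wells on the same plate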; conditions: P. berghei liver stage in HepG2, luciferase luminescence, concentration not given here; parasite load remaining: stronger effect = lower value; viability: measured here: HepG2 viability without parasites
[2] = Wnt pathway potentiators raising nuclear beta-catenin – imaging, WNT3A-conditioned medium, mouse C2C12, NPC library, primary screen (AID 1117326; in the data active = nuclear beta-catenin stimulation mostly above about 4.2%, no sharp cut-off; inactive = mostly below about 10%); conditions: stronger effect = higher value
[3] = stimulators of insulin release from INS-1E, primary screen, cell-based, 5 mM glucose, NPC library (AID 1117329;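 active = compound raises insulin release from rat beta cells at 5 mM glucose, no numeric limit stated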); conditions: rat INS-1E insulin secretion, at 10 µM, stronger effect = higher value
[4] = growth inhibition of GSK3B-pretreated HCT116 cells – cell-based, CellTiter-Glo, 0.2 to 20 µM (AID 1117336;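 active = compounds lowering colon cancer cell viability after pretreatment blocking the GSK3B kinase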); conditions: HCT116 viability after GSK3B inhibitor, at 20 µM, stronger effect = higher value
[5] = inhibition of endothelial tube formation, primary screen, imaging, VEGF stimulated, CD31 staining, tube area, NPC library (AID 1117340;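 active = compound that reduces growth-factor-driven endothelial tube area in a mixed cell culture, no cutoff stated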); conditions: VEGF-stimulated ADSC/ECFC co-culture, at 10 µM, stronger effect = higher value
[6] = GLP1 release stimulators, primary, NCI-H716, NPC library (AID 1117341;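 active = compound raises GLP1 secretion from the human gut endocrine cells, with no numeric limit stated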); conditions: NCI-H716 cells, at 10 µM, stronger effect = higher value
[7] = HCT116 colon cancer cell growth inhibition, primary screen, CellTiter-Glo luminescence, NPC library (AID 1117342;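 active = compounds that lower survival of HCT116 colon cancer cells in the luminescence readout, no numeric limit stated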); conditions: at 20 µM (top of the series)
[8] = reduced SW480 viability measured with CellTiter-Glo, NPC library, primary (AID 1117343;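 active = compounds that lower viability of the colon cancer cells in the luminescence readout, with no numeric limit stated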); conditions: CellTiter-Glo luminescence; at 20 µM (top of the series)
[9] = NPC library primary testing for decreased DLD-1 cell viability via CellTiter-Glo (AID 1117346;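 active = compounds that lower survival of DLD-1 colon cancer cells in the luminescence readout, no cutoff given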); conditions: DLD-1 viability, CellTiter-Glo luminescence; at 20 µM (top of the series)
[10] = biological target: 6-phosphogluconate dehydrogenase, decarboxylating (Homo sapiens) (UniProt P52209); assay: inhibition of human phosphogluconate dehydrogenase – biochemical, recombinant enzyme, NADPH absorbance, primary screen (AID 1159550;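 active = at least 20% inhibition of 6-phosphogluconate dehydrogenase activity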); conditions: recombinant 6PGD, NADPH absorbance 341 nm; at 10 µM; stronger effect = higher value
Chain of 6-phosphogluconate dehydrogenase, decarboxylating (Homo sapiens) (P52209 whole entry, looked up): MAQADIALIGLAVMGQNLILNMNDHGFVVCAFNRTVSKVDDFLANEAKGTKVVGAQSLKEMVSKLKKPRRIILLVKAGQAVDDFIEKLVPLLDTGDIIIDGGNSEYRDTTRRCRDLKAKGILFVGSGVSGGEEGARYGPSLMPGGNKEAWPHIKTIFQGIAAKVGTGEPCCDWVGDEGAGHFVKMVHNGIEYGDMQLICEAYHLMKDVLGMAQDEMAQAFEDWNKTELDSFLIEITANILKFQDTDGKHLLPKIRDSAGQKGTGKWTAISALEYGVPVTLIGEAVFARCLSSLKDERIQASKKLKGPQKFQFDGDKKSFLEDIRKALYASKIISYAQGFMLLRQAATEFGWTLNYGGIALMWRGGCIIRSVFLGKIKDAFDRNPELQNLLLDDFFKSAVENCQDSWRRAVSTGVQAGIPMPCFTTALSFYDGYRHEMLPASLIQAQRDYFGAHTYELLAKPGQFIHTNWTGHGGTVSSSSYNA

[11] = viability loss with induced miR-34 in A549 – imaging, A549 dox-inducible miR-34, nuclei and caspase counts, primary screen (AID 1347080;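 active = compounds whose cell count with miR-34 switched on is under 0.7 times the count with it off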); conditions: A549 miR-34 inducible, Hoechst nuclei count, 48 h
[12] = MELAS cybrid and Rieske KO viability enhancers – cell-based, MELAS cybrids, Rieske KO mouse fibroblasts, CellTiter-Glo, primary screen (AID 1508586;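 active = mean z-score across replicates of 1.96 or higher in either the MELAS or the Rieske mutant cell line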;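 also: z relative to plate mean and SD of compound and empty wells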); conditions: low glucose
[13] = biological target: NAD(+) hydrolase SARM1 (Homo sapiens) (UniProt Q6SZW1); assay: blocking NAD cleavage by SARM1 SAM-TIR – cell lysate, NAD-Glo luminescence (AID 1508614;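 active = compound whose remaining NAD level is above about 45 nM, limit read from the data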;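 also: higher remaining NAD means stronger inhibition of SARM1 NADase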); conditions: SAM-TIR HEK293T lysate NADase, at 1 µM, stronger effect = higher value
Chain of NAD(+) hydrolase SARM1 (Homo sapiens) (Q6SZW1 whole entry, looked up, the tested form may be a part): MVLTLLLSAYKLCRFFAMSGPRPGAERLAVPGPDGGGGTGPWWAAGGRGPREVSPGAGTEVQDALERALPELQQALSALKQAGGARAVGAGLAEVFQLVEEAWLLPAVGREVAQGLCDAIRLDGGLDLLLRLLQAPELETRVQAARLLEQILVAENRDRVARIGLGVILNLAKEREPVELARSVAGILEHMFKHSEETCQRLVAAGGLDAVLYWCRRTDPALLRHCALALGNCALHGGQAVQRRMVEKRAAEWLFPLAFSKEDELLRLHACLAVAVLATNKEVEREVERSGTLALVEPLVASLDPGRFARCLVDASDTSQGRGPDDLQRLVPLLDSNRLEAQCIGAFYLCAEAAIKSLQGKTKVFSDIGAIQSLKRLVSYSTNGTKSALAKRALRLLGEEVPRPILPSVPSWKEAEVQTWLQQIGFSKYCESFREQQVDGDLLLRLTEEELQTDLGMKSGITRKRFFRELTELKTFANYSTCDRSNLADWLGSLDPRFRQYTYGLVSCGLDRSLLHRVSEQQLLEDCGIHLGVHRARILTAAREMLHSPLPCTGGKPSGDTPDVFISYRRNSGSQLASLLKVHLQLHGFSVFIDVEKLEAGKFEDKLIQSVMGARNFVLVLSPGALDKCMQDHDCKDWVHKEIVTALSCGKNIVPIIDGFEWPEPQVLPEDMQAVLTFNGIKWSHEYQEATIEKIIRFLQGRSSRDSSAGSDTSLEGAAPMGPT

[14] = biological target: Mitogen-activated protein kinase 7 (Homo sapiens) (UniProt Q13164); assay: Gal4-ERK5 driven luciferase induction – cell-based, HTS, primary screen (AID 1508626;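 active = luciferase signal above three times the same-plate solvent-only control wells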;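 also: luciferase driven by Gal4-ERK5 fusion binding five Gal4 sites before minimal TATA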); conditions: HeLa Gal4-ERK5 transactivation, 18 h, at 5 µM, stronger effect = higher value
Chain of Mitogen-activated protein kinase 7 (Homo sapiens) (Q13164 whole entry, looked up, the tested form may be a part): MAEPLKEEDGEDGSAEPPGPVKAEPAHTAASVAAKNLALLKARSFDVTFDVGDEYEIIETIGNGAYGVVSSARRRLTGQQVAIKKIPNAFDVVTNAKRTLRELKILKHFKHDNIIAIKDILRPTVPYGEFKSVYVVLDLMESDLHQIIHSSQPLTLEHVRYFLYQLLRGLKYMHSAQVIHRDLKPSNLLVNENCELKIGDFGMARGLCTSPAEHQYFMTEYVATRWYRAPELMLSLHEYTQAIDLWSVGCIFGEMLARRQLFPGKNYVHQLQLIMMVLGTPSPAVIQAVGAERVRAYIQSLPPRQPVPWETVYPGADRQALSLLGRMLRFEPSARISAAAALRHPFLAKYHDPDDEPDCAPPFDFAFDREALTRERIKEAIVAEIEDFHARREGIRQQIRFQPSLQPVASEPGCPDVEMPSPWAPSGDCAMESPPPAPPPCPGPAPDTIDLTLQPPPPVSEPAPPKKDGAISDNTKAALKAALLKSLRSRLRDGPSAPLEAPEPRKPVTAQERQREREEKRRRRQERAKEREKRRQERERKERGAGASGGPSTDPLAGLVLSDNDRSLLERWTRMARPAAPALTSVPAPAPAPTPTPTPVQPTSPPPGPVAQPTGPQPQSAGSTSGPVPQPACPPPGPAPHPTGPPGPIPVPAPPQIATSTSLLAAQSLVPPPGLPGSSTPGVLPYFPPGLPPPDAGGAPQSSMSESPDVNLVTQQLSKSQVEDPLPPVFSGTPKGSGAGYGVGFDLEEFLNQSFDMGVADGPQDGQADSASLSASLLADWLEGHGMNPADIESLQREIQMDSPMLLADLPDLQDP

[15] = galactose survival enhancers in mitochondrial complex I cybrids – cell-based, galactose medium, ATP luminescence, primary screen (AID 1645843;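 active = z-score of at least 1.8 in each of two replicates, scored against plate mean and spread of sample wells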;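 also: positive z means more ATP and so rescue of galactose-driven cybrid death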); conditions: complex I mutant cybrid cells, 72 h, stronger effect = higher value
[16] = yeast 75Q aggregation reduction – 75Q-TubU reporter (AID 1593); conditions: Yeast 75Q polyglutamine aggregation reporter
[17] = blockers of cytochrome c efflux from mitochondria – biochemical, purified mitochondria (AID 1603); conditions: stronger effect = lower value;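 also: mouse liver mitochondria challenged with calcium chloride; signal normalized to the plate average as 100%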
[18] = polyglutamine aggregate formation blockers (AID 1604); conditions: polyglutamine-induced protein aggregation inhibition assay; stronger effect = higher value; tested at 2.5 µM
[19] = test system: Aerobactin synthetase IucA (Klebsiella pneumoniae hvKP1); assay: IucA enzyme inhibition, primary screen, biochemical, Spectrum library (AID 1346200; call rule not given here;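 also: 100% = wells without compound and 0% = wells lacking enzyme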); conditions: malachite green pyrophosphate, A620, at 8 µM, stronger effect = lower value
[20] = EMT-state selective cytotoxicity in co-culture – imaging, PC-3E GFP, TEM4-18 mCherry, primary screen (AID 1345086;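 active = compounds killing one labelled cell type while sparing the other, by normalised counts and ratio limits, not self-fluorescent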;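 as to all read-outs here: cells exposed to compound for 72 h before imaging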;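 as to red/green cell ratio (normalised): normalised mesenchymal count divided by normalised epithelial count so high means epithelial killing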); conditions: PC-3E GFP / TEM4-18 mCherry co-culture, imaging cell counts, at 1 µM; for red/green cell ratio (normalised): actives lie on both sides
[21] = measured here: relative caspase fold change +Dox/-Dox
[22] = measured here: total cells with miR-34 induction, stronger effect = lower value
[23] = measured here: total cells without miR-34 induction
[24] = MELAS cybrid survival, CellTiter-Glo 48 h, stronger effect = higher value
[25] = Rieske KO mouse fibroblast survival, CellTiter-Glo 72 h
[26] = measured here: epithelial PC-3E GFP cell survival
[27] = measured here: mesenchymal TEM4-18 mCherry cell survival

Compound: C[C@@H]1CC[C@H]2[C@@H](C)C(=O)O[C@@H]3O[C@@]4(C)CC[C@@H]1[C@]32OO4
- parasite load remaining [1]: 25.6% (inactive) and 10.2% (inactive)
- viability [1]: 117% and 66.5%
- nuclear beta-catenin stimulation ([2]; at 10 µM): 4.6% (inactive)
- nuclear beta-catenin stimulation ([2]; stimulation, at 2 µM): 12.4%
- insulin secretion stimulation [3]: 1.2% (inactive)
- viability decrease [4]: -77.7% (inactive)
- tube area decrease [5]: 2.4% (inactive)
- GLP1 secretion stimulation [6]: 2.4% (inactive)
- inhibition of viability [7]: -20.1% (inactive)
- viability decrease (inhibition) [8]: 9.1% (inactive)
- viability decrease (inhibition) [9]: 1.3% (inactive)
- inhibition [10]: 13.7% (inactive)
- fold change ([11]; stronger effect = lower value): 0.79 (inactive) and 0.823 (inactive) and 0.882 (inactive)
- fold change [11, 21]: 1.42 and 2.37 and 1.1
- cell count [11, 22]: 7550 and 7220 and 8310
- cell count [11, 23]: 9550 and 8770 and 9420
- z-score [12, 24]: -0.639 (inactive) and -0.018 (inactive)
- z-score [12, 25]: -1.11 and 0.162
- remaining NAD [13]: 10 nM (inactive)
- luciferase signal [14]: 84 AU (inactive)
- z-score [15]: -0.515 (inactive) and -1.27 (inactive)

Compound: CC(=O)[O][Hg][c]1ccccc1
- score [16]: -0.45
- cytochrome c release ratio [17]: 1.06
- inhibition of aggregation [18]: -25.5%
- parasite load remaining [1]: 3.54% (inactive) and -0.265% (inactive)
- viability [1]: 23.1% and 0.225%
- nuclear beta-catenin stimulation ([2]; at 10 µM): 14.5% (inactive)
- nuclear beta-catenin stimulation ([2]; stimulation, at 2 µM): 13.2%
- insulin secretion stimulation [3]: 15.9% (inactive)
- viability decrease [4]: 103% (active)
- tube area decrease [5]: 110% (active)
- GLP1 secretion stimulation [6]: 49.8% (active)
- inhibition of viability [7]: 103% (active)
- viability decrease (inhibition) [8]: 144% (active)
- viability decrease (inhibition) [9]: 105% (active)
- inhibition [10]: -9.01% (inactive)
- activity remaining [19]: -6.18% (active)
- fold change ([11]; stronger effect = lower value): 0.775 (inactive)
- fold change [11, 21]: 1.65
- cell count [11, 22]: 334
- cell count [11, 23]: 432
- remaining NAD [13]: 63 nM (active)
- luciferase signal [14]: 32 AU (inactive)

Compound: CC(=O)NC1CCSC1=O (stereo not drawn)
- parasite load remaining [1]: 132% (inactive)
- viability [1]: 109%
- nuclear beta-catenin stimulation ([2]; at 10 µM): 2.9% (inactive)
- nuclear beta-catenin stimulation ([2]; stimulation, at 2 µM): 3%
- insulin secretion stimulation [3]: 0.7% (inactive)
- viability decrease [4]: -1% (inactive)
- tube area decrease [5]: 8% (inactive)
- GLP1 secretion stimulation [6]: -0.5% (inactive)
- inhibition of viability [7]: -4.73% (inactive)
- viability decrease (inhibition) [8]: 12.1% (inactive)
- viability decrease (inhibition) [9]: -3.7% (inactive)
- inhibition [10]: 18.8% (inactive)
- red/green cell ratio (normalised) [20]: 0.96 (inactive)
- normalised cell number [20, 26]: 1.05
- normalised cell number [20, 27]: 1.02
- fold change ([11]; stronger effect = lower value): 0.927 (inactive)
- fold change [11, 21]: 0.928
- cell count [11, 22]: 7880
- cell count [11, 23]: 8510
- z-score [12, 24]: -0.207 (inactive)
- z-score [12, 25]: -0.982
- remaining NAD [13]: 10 nM (inactive)
- luciferase signal [14]: 52 AU (inactive)

Compound: CNC(C)(C)Cc1ccccc1
- score [16]: 1.71
- cytochrome c release ratio [17]: 1.14
- inhibition of aggregation [18]: 68.2%
- parasite load remaining [1]: 104% (inactive) and 157% (inactive) and 55.8% (inactive)
- viability [1]: 104% and 88.4% and 81%
- nuclear beta-catenin stimulation ([2]; at 10 µM): -2.4% (inactive)
- nuclear beta-catenin stimulation ([2]; stimulation, at 2 µM): 0.7%
- insulin secretion stimulation [3]: 2.7% (inactive)
- viability decrease [4]: -16.7% (inactive)
- tube area decrease [5]: -0.3% (inactive)
- GLP1 secretion stimulation [6]: 1.1% (inactive)
- inhibition of viability [7]: 0.43% (inactive)
- viability decrease (inhibition) [8]: 15.4% (inactive)
- viability decrease (inhibition) [9]: -5.3% (inactive)
- inhibition [10]: -16.6% (inactive)
- red/green cell ratio (normalised) [20]: 1.08 (inactive)
- normalised cell number [20, 26]: 0.92
- normalised cell number [20, 27]: 1
- activity remaining [19]: 99.6% (inactive)
- fold change ([11]; stronger effect = lower value): 0.876 (inactive) and 0.893 (inactive)
- fold change [11, 21]: 1.32 and 3.57
- cell count [11, 22]: 7450 and 10900
- cell count [11, 23]: 8510 and 12200
- z-score [12, 24]: -0.189 (inactive)
- z-score [12, 25]: -0.596
- remaining NAD [13]: 10 nM (inactive)
- luciferase signal [14]: 56 AU (inactive)
